Results from PubChem BioAssay (Tox21).
Records with an inconclusive call do not appear. A number with no mark means an inactive call. Calls of active or inactive are those of the source. Unless noted, calls come from the whole dose curve; as a rule, active = well fitted activation curve with a large enough effect in the repeat runs; inconclusive = weak or mixed curves; inactive = no such curve, though single readings can be large or run the other way.

Experiment: qHTS assay for small molecule agonists of the p53 signaling pathway (AID 651631; calls by dose curve)
Details: HCT-116 p53RE-bla reporter, beta-lactamase FRET ratio, 16 h; series mostly up to 73.3 µM; activation: at the top concentration
Method in brief: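 Testing took place in human colorectal HCT-116 cells with stable p53RE-driven beta-lactamase. After 16 h of compound exposure at 37 °C, a FRET substrate was added and fluorescence recorded 2 h later.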
% is set by controls: 0 for no effect and ±100 for the full control effect.
Note: nearly all actives have a fitted effect of over 15% in size.

SMILES	activation	outcome
O=C(O)Cc1cn(-c2ccccc2)nc1-c1ccc(Cl)cc1	-5.99%	
CCCCCCOC(=O)CC	-2.34%	
O=C(O)c1cc(Cl)cc([N+](=O)[O-])c1Cl	-1.75%	
Nc1nnc(-c2cccc(Cl)c2Cl)c(N)n1	-1.56%	
CC(C(=O)O)c1ccc2c(c1)CC(=O)c1ccccc1S2 (stereo not given)	-2.13%	
COCCOC(=O)C1=C(C)NC(C)=C(C(=O)OC(C)C)C1c1cccc([N+](=O)[O-])c1 (stereo not given)	-3.96%	
COc1ccc(-c2cc(=O)c3c(O)cc(O[C@@H]4O[C@H](CO[C@@H]5O[C@@H](C)[C@H](O)[C@@H](O)[C@H]5O)[C@@H](O)[C@H](O)[C@H]4O)cc3o2)cc1O	-3.9%	
CC(=O)NCc1c(I)c(NC(C)=O)c(I)c(C(=O)O)c1I	-3.06%	
Cc1cccc(C)c1OCC(C)N (stereo not given)		inactive
CC(C)NCC(O)COc1ccc(COCCOC(C)C)cc1 (stereo not given)	1.02%	
C[C@@H]1O[C@@H](O[C@@H]2[C@@H](O)[C@H](OCCc3ccc(O)c(O)c3)O[C@H](CO[C@@H]3O[C@H](CO)[C@@H](O)[C@H](O)[C@H]3O)[C@H]2OC(=O)/C=C/c2ccc(O)c(O)c2)[C@H](O)[C@H](O)[C@H]1O	-4.47%	
CC(=O)/C=C/C1C(C)=CCC(C)C1(C)C (stereo not given)	-1.92%	
Brc1ccc(-c2ccccc2)cc1	4.3%	
C=C(C)C(=O)OCCNC(C)(C)C	3.84%	
C=COCCOCCOCCOC=C	4.88%	
CC(=O)CCCCn1c(=O)c2c(ncn2C)n(C)c1=O	1.6% [at 34.7 µM]	
FC(F)(F)c1ccccc1-n1ccnc1	3.23%	
C=Cc1ccccn1	-0.932% [at 95.1 µM]	

SMILES	activation	outcome
CC(N)C(=O)OC(C)(C)Cc1ccc(Cl)cc1 (stereo not given)	-2.66%	
CCO[Si](CCCS)(OCC)OCC	-1.57%	
NS(=O)(=O)c1ccc(NC(=O)CCC(=O)O)cc1	4.21%	
O=C(/N=N/C(=O)OCc1ccccc1)OCc1ccccc1	-1.22%	
CC(S)C(=O)NCC(=O)O (stereo not given)	3.14%	
C#CC(C)N(C)C(=O)Nc1ccc(Cl)cc1 (stereo not given)	-2.73%	
Nc1ccc([N+](=O)[O-])c(N)c1	-2.14%	
CC(C)(C)NC(N)=O	-1.94%	
COC(=O)C1CC(=O)C(C(=O)OC)CC1=O (stereo not given)	-2.34% [at 8.3 µM]	
Oc1cn2c(n1)Nc1ccc(Cl)c(Cl)c1C2	1.75%	
CC1=CCC(C(C)C)=CC1	0.534%	
COCCOCCOCCOCCOCCO	-2.8%	
O=C(c1ccc(O)cc1)c1ccc(O)c(O)c1O	-1.37% [at 95.1 µM]	
O=C1O[C@@H]2[C@@H](O)[C@H](O)O[C@@H]2[C@H]1O		inactive
CC(=O)c1sc(C)nc1C	-3.07%	
CC(=O)Nc1ccc(S(=O)(=O)Nc2ccc([N+](=O)[O-])cc2)cc1	-2.02%	
CCOc1cc([N+](=O)[O-])c(OCC)cc1N1CCOCC1	3.85%	

Experiment: qHTS assay for small molecules that induce genotoxicity in human embryonic kidney cells expressing luciferase-tagged ATAD5 (AID 651632)
Details: HEK293T ATAD5-luciferase induction, 16 h; series mostly up to 83.3 µM; activation: at the top concentration
Method in brief: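 Luminescent reporter readout, HEK293T ATAD5-luc line: 16 hr drug exposure (37C, 5% CO2) followed by Amplite, 30 min RT.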

SMILES	activation	Potency
O=C(O)Cc1cn(-c2ccccc2)nc1-c1ccc(Cl)cc1	0.442%	
CCCCCCOC(=O)CC	1.46%	
O=C(O)c1cc(Cl)cc([N+](=O)[O-])c1Cl	-2.32%	
Nc1nnc(-c2cccc(Cl)c2Cl)c(N)n1	2.35%	
CC(C(=O)O)c1ccc2c(c1)CC(=O)c1ccccc1S2 (stereo not given)	1.95%	
COCCOC(=O)C1=C(C)NC(C)=C(C(=O)OC(C)C)C1c1cccc([N+](=O)[O-])c1 (stereo not given)	-8.38%	
COc1ccc(-c2cc(=O)c3c(O)cc(O[C@@H]4O[C@H](CO[C@@H]5O[C@@H](C)[C@H](O)[C@@H](O)[C@H]5O)[C@@H](O)[C@H](O)[C@H]4O)cc3o2)cc1O	5.06%	
CC(=O)NCc1c(I)c(NC(C)=O)c(I)c(C(=O)O)c1I	6.18%	
Cc1cccc(C)c1OCC(C)N (stereo not given)	-2.73%	
CC(C)NCC(O)COc1ccc(COCCOC(C)C)cc1 (stereo not given)		inactive
C[C@@H]1O[C@@H](O[C@@H]2[C@@H](O)[C@H](OCCc3ccc(O)c(O)c3)O[C@H](CO[C@@H]3O[C@H](CO)[C@@H](O)[C@H](O)[C@H]3O)[C@H]2OC(=O)/C=C/c2ccc(O)c(O)c2)[C@H](O)[C@H](O)[C@H]1O	0.975%	
CC(=O)/C=C/C1C(C)=CCC(C)C1(C)C (stereo not given)	1.77%	
Brc1ccc(-c2ccccc2)cc1	0.59%	
C=C(C)C(=O)OCCNC(C)(C)C	-3.79%	
C=COCCOCCOCCOC=C	2.86%	
CC(=O)CCCCn1c(=O)c2c(ncn2C)n(C)c1=O	2.34% [at 39.1 µM]	
FC(F)(F)c1ccccc1-n1ccnc1	2.25%	
C=Cc1ccccn1	-1.76% [at 95.3 µM]	

SMILES	activation	Potency
CC(N)C(=O)OC(C)(C)Cc1ccc(Cl)cc1 (stereo not given)	-2.36%	
CCO[Si](CCCS)(OCC)OCC	-1.12%	
NS(=O)(=O)c1ccc(NC(=O)CCC(=O)O)cc1	3.46%	
O=C(/N=N/C(=O)OCc1ccccc1)OCc1ccccc1	2.23%	
CC(S)C(=O)NCC(=O)O (stereo not given)	-1.63%	
C#CC(C)N(C)C(=O)Nc1ccc(Cl)cc1 (stereo not given)	3.42%	
Nc1ccc([N+](=O)[O-])c(N)c1	1.46%	
CC(C)(C)NC(N)=O	1.05%	
COC(=O)C1CC(=O)C(C(=O)OC)CC1=O (stereo not given)	2.21% [at 8.08 µM]	
Oc1cn2c(n1)Nc1ccc(Cl)c(Cl)c1C2		inactive
CC1=CCC(C(C)C)=CC1	-0.705%	
COCCOCCOCCOCCOCCO	-0.98%	
O=C(c1ccc(O)cc1)c1ccc(O)c(O)c1O	-12.7% [at 95.3 µM]	
O=C1O[C@@H]2[C@@H](O)[C@H](O)O[C@@H]2[C@H]1O		inactive
CC(=O)c1sc(C)nc1C	1.56%	
CC(=O)Nc1ccc(S(=O)(=O)Nc2ccc([N+](=O)[O-])cc2)cc1	1.89%	
CCOc1cc([N+](=O)[O-])c(OCC)cc1N1CCOCC1	-2.83%	
